The results in this text go back to PubChem BioAssay (NCATS).

Each structure is given as a SMILES string. Results filed as inconclusive are left out. A number with no mark means an inactive call. Active and inactive are the calls of the source. Calls come from the whole dose curve; as a rule, active = well fitted curve in the direction sought with a large enough effect; inconclusive = small, poorly fitted or top-dose-only effect, or another doubt; inactive = no such curve, though single readings can be large; an effect the other way counts as inactive or inconclusive.

Assay [1] concerns the target Rap guanine nucleotide exchange factor 3 (Homo sapiens) (UniProt O95398). Briefly: Confirmatory qHTS for agonist of cAMP-regulated guanine nucleotide exchange factor 3 (EPAC1) (AID 1645881).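 Note: EPAC1 catalysed release of BODIPY-GDP from Rap1B seen as fluorescence loss; 100% = effect of cAMP agonist control; nearly all actives have a fitted effect of over 75% in size.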
Assay [2] addresses Rap guanine nucleotide exchange factor 4 (Homo sapiens) (UniProt Q8WZA2). The assay is described as follows: Confirmatory qHTS for agonist of cAMP-regulated guanine nucleotide exchange factor 4 (EPAC2) (AID 1645884).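 Note: nucleotide exchange releases bodipy-GDP from Rap1 and this lowers its fluorescence; % is set by controls: 0 for no effect and ±100 for the full control effect; nearly all actives have a fitted effect of over 65% in size.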 For orientation: qHTS replaces the single test concentration by a dilution series.
For assay [3] the target is unchanged. Briefly: Confirmatory qHTS for antagonist of cAMP-regulated guanine nucleotide exchange factor 4 (EPAC2) (AID 1645885). For activity change, negative = inhibition: % is set by controls: 0 for no effect and ±100 for the full control effect. Note: nearly all actives have a fitted effect of over 25% in size. Note: potency is the fitted concentration of half-maximal effect.
In assay [4] the target is Rap guanine nucleotide exchange factor 3 (Homo sapiens) (UniProt O95398). The assay is described as follows: Counterscreen qHTS for antagonist of cAMP-regulated guanine nucleotide exchange factor 3 (EPAC1) (AID 1645888). Note: % of control where 0% means no effect. In a few lines: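 Measured: fluorescence of BODIPY-GDP bound to Rap1B, which falls as exchange proceeds. Conditions include 50 uM competing GDP, 5 and 30 min reads, and a later cAMP challenge for antagonist detection.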
Background: Counterscreens check selectivity or assay interference.

Sequence of Rap guanine nucleotide exchange factor 4 (Homo sapiens) (Q8WZA2 whole entry, looked up): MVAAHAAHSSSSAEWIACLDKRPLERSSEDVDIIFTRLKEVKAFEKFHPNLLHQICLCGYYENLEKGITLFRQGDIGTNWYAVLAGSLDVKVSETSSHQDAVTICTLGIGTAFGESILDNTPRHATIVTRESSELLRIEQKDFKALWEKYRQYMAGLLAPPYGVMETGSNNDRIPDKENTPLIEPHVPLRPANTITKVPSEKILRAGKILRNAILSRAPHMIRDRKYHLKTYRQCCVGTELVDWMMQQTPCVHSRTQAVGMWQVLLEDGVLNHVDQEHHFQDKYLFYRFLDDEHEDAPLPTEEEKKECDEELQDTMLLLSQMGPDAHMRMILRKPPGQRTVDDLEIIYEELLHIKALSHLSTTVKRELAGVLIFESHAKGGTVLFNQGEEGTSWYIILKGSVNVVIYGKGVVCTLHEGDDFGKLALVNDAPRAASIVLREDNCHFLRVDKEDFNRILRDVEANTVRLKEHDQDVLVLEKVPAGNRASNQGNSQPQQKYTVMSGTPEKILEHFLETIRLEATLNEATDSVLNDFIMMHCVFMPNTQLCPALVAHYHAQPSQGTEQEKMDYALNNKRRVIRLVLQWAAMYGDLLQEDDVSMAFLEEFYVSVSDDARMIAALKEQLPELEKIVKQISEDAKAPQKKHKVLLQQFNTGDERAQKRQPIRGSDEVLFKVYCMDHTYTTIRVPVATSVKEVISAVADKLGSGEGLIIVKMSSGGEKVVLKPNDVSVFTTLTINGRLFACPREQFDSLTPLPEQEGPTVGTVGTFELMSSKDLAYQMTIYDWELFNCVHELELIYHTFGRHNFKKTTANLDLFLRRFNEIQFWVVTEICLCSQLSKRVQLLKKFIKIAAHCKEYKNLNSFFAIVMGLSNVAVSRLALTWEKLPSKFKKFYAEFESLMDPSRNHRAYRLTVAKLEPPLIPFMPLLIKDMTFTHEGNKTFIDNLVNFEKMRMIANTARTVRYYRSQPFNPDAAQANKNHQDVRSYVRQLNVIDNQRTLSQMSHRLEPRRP
Sequence of Rap guanine nucleotide exchange factor 3 (Homo sapiens) (O95398 whole entry, looked up): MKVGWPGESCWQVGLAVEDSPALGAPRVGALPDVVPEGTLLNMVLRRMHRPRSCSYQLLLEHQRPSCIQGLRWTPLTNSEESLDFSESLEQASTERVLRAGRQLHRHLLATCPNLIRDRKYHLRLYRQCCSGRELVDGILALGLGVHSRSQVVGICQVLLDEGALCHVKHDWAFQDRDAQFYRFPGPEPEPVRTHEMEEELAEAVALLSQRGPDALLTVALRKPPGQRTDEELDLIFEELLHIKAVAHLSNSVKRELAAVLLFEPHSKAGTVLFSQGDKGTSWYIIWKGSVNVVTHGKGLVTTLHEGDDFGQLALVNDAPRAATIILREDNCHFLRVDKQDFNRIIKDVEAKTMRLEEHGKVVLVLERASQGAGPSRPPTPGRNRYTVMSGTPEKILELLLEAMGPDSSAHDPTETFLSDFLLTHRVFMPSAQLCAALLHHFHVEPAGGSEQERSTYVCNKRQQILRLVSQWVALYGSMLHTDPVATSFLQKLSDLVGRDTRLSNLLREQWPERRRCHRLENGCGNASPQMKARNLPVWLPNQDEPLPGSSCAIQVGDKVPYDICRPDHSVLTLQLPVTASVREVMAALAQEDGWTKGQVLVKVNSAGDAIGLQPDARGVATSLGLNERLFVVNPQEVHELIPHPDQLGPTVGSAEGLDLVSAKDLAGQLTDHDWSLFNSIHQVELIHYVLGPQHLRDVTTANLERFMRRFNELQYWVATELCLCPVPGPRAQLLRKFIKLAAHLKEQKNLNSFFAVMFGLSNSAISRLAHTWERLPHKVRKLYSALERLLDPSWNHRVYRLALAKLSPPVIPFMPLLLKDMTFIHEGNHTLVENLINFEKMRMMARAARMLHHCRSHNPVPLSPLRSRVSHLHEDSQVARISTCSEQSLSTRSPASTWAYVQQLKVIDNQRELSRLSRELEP

Turning to `COc1cc(NC(=O)c2cc3nc(-c4ccccc4)cc(-c4ccccc4)n3n2)cc(OC)c1OC`, the Potency entry in assay [1], in assay [2], in assay [3] and in assay [4] was “inactive” in each case.

Turning to `O=C1C(=O)c2ccc(-c3ccccc3)cc2-c2ccccc21`, the Potency result in assay [1], in assay [2], in assay [3] and in assay [4] was “inactive” in each case.

Regarding `O=c1cc(-c2ccccc2)[nH]n1-c1nc2ccccc2s1`, the Potency result in assay [1] and in assay [3] was “inactive” throughout. In assay [2], the activation is 11.1% [at 17.1 µM, percent relative to cAMP agonist control]. Further, the activity change, negative = inhibition in assay [4] is 2.08% [at 30.8 µM].

Turning to `C=C(C)COc1ccc(-c2[nH]ncc2-c2ccccc2OC)c(O)c1`, the Potency entry in assay [1] and in assay [3] was “inactive” each time. Besides, the activation in assay [2] was 16.3% [at 17.1 µM, percent relative to cAMP agonist control]. Also, the activity change, negative = inhibition in assay [4] is 6.08% [at 30.8 µM].

Regarding `Nc1ccccc1C(=O)NNc1c2ccccc2nc2ccccc12`, the Potency entry in assay [1], in assay [2], in assay [3] and in assay [4] was “inactive” throughout.

With `Cc1ccc(C(C[N+](=O)[O-])c2c(-c3ccccc3O)[nH][nH]c2=O)cc1` (stereo not drawn), in assay [1], the Potency entry is “inactive”. For the same molecule, the activation in assay [2] is 3.05% [at 17.1 µM, percent relative to cAMP agonist control]. In assay [3], the Potency was 3.38 µM (active). Further, in assay [4], the activity change, negative = inhibition was -0.345% [at 30.8 µM].

In the case of `CC(C)Cc1ccc(CN2CCCC(NC(=O)c3cnc4ccccn4c3=O)C2)cc1` (stereo not drawn), the Potency result in assay [1] and in assay [3] was “inactive” in each case. Moreover, in assay [2], the activation is 12.4% [at 17.1 µM, percent relative to cAMP agonist control]. In addition, the activity change, negative = inhibition in assay [4] was 5.64% [at 30.8 µM].

For the molecule `O=C(O)c1ccn2c(C(=O)c3ccc(Cl)cc3)c(-c3ccccc3)cc2c1`, the Potency entry in assay [1], in assay [2], in assay [3] and in assay [4] was “inactive” each time.

On to `O=C(NC1CCCCC1)C(c1ccc(-c2ccccc2)cc1)n1c(=O)c(-c2ccco2)nc2ccccc21` (stereo not drawn), for which the Potency result in assay [1], in assay [2], in assay [3] and in assay [4] was “inactive” throughout.

Turning to `CCCC(=O)OC1CC(C)N(C(=O)c2ccccc2)c2ccc(C)cc21` (stereo not drawn), the Potency result in assay [1] is “inactive”. Also, the activation in assay [2] is -2.84% [at 17.1 µM, percent relative to cAMP agonist control]. In addition, the Potency in assay [3] was 3.38 µM (active). For the same molecule, the activity change, negative = inhibition in assay [4] is -2.85% [at 30.8 µM].

On to `CN(CC(=O)Nc1cccc(F)c1)C(=O)c1cccc(S(=O)(=O)N2CC3(C)CC2CC(C)(C)C3)c1` (stereo not drawn), for which the Potency result in assay [1] and in assay [3] was “inactive” throughout. Besides, the activation in assay [2] is 8% [at 17.1 µM, percent relative to cAMP agonist control]. Also, the activity change, negative = inhibition in assay [4] is -23.1% [at 30.8 µM].

With `COc1ccc(Nc2cc(C(=O)NCCCN3CCN(c4ccccc4F)CC3)c3ccccc3n2)c(OC)c1`, the Potency entry in assay [1], in assay [2], in assay [3] and in assay [4] was “inactive” in each case.

Turning to `N#C/C(=C/C1=C(N2CCOCC2)C(=C/c2cccc([N+](=O)[O-])c2)/CC1)C(=O)Nc1ccccc1F`, the Potency entry in assay [1] and in assay [3] was “inactive” each time. The activation in assay [2] is 1.67% [at 17.1 µM, percent relative to cAMP agonist control]. Besides, the activity change, negative = inhibition in assay [4] is -3.26% [at 30.8 µM].

Regarding `Cc1ccc(-c2nc(-c3cc4cccc(OCc5ccc(F)cc5)c4oc3=O)no2)cc1`, the Potency result in assay [1], in assay [2], in assay [3] and in assay [4] was “inactive” throughout.

As to `Cc1ccc(N(Cc2cccs2)C(=O)c2ccc(Br)o2)cc1`, the Potency result in assay [1], in assay [2], in assay [3] and in assay [4] was “inactive” in each case.

As to `CN(C)C(CNC(=O)c1cc(-c2ccco2)nc2ccccc12)c1ccccc1` (stereo not drawn), the Potency entry in assay [1] and in assay [3] was “inactive” in each case. In addition, in assay [2], the activation was 5.95% [at 17.1 µM, percent relative to cAMP agonist control]. For the same molecule, the activity change, negative = inhibition in assay [4] was -8.2% [at 30.8 µM].

Regarding `CCc1cc(C(=O)Nc2ccc(S(=O)(=O)NC3=NCCCCC3)cc2)sc1C`, the Potency entry in assay [1] and in assay [3] was “inactive” throughout. Besides, the activation in assay [2] is 5.65% [at 17.1 µM, percent relative to cAMP agonist control]. Moreover, in assay [4], the activity change, negative = inhibition was 4.61% [at 30.8 µM].

On to `Cn1cnnc1SCC(=O)Nc1sc2c(c1C(N)=O)CCC2`, for which the Potency entry in assay [1], in assay [2], in assay [3] and in assay [4] was “inactive” each time.

Turning to `C=CCN(CC=C)Cc1cc(=O)oc2cc(C)c(Cl)cc12`, the Potency result in assay [1] and in assay [3] was “inactive” throughout. Also, in assay [2], the activation is 4.33% [at 17.1 µM, percent relative to cAMP agonist control]. In addition, in assay [4], the activity change, negative = inhibition was -4.4% [at 30.8 µM].

For the molecule `O=C(Nc1cccc(S(=O)(=O)NC2=NCCCCC2)c1)c1cc(-c2ccc(Cl)cc2)nc2ccccc12`, the Potency entry in assay [1], in assay [2], in assay [3] and in assay [4] was “inactive” each time.

Regarding `COc1ccc(/C=N\Nc2ccc([N+](=O)[O-])cc2)c(C(=O)O)c1OC`, the Potency result in assay [1], in assay [2], in assay [3] and in assay [4] was “inactive” throughout.

Take `Cc1ccc(-c2csc(/C(C#N)=C(\O)CCl)n2)cc1`: the Potency entry in assay [1] and in assay [3] was “inactive” each time. Further, the activation in assay [2] is -6.35% [at 17.1 µM, percent relative to cAMP agonist control]. Moreover, in assay [4], the activity change, negative = inhibition is -2.33% [at 30.8 µM].

With `Cc1ccc(/C=C(\C#N)C(=O)Nc2cccc3ncccc23)o1`, the Potency result in assay [1], in assay [2], in assay [3] and in assay [4] was “inactive” throughout.

Regarding `Cc1ccn2c(=O)nc(SCC(=O)Nc3ccc4c(c3)OCO4)nc2c1`, the Potency entry in assay [1], in assay [2], in assay [3] and in assay [4] was “inactive” throughout.

Turning to `Cc1cccc(-n2ccnc2SCC(=O)Nc2ccc(F)cc2F)c1C`, the Potency result in assay [1], in assay [2], in assay [3] and in assay [4] was “inactive” in each case.

`CC(C)(C)Cc1c(-c2ccccc2)nc2ccc(Cl)cn12`: the Potency entry in assay [1] and in assay [3] was “inactive” throughout. In assay [2], the activation was 9.48% [at 17.1 µM, percent relative to cAMP agonist control]. The activity change, negative = inhibition in assay [4] is -2.23% [at 30.8 µM].

Regarding `COCOCCn1cc(CN2CCS(=O)(=O)N(Cc3ccc(-c4ccccc4)cc3)C(CC(C)C)C2=O)nn1` (stereo not drawn), in assay [1], the Potency entry is “inactive”. Besides, in assay [2], the activation was 4.12% [at 17.1 µM, percent relative to cAMP agonist control]. For the same molecule, the Potency in assay [3] was 3.01 µM (active). For the same molecule, in assay [4], the activity change, negative = inhibition is -6.67% [at 30.8 µM].
